An excerpt weighted towards active compounds, which were near 2.4% of everything screened.
D2 PAM-1 = D2 dopamine receptor (human) potentiation; HEK293 T-REx D2, calcium flux, EC20 dopamine potentiation; actives 0.34% (n = 340,000); potentiation, % at 10 µM; P14416;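 active means potentiation over 3 SD above the plate norm, cut at about 30% in these data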; further: 0% is about no effect
Target sequence (P14416 whole entry, looked up): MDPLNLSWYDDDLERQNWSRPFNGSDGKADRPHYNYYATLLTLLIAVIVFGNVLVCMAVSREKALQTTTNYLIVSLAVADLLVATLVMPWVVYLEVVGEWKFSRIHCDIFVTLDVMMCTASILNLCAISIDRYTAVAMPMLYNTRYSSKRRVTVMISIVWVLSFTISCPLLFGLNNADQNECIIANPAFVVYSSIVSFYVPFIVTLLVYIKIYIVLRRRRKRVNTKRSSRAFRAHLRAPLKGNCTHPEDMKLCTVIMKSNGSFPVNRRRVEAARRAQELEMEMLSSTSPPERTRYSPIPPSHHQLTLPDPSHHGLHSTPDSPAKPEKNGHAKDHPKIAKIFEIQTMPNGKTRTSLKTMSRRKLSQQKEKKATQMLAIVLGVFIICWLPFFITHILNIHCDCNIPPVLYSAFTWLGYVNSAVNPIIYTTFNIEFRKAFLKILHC
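Tetracycline-induced Hek293 Trex D2 cells, force-coupled to calcium, loaded with no-wash calcium dye. Compound added with 180 s kinetic read for agonism, then EC20 dopamine and a further 180 s read for potentiation.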
D2 ag-1 = activates the human D2 dopamine receptor | DiscoveRx PathHunter D2 beta-arrestin, luminescence, 90 min; 100% = 57 uM dopamine signal | actives 0.084% (n = 360,000) | activation, % (test concentration not listed); in the data active means activation above about 40%; inconclusive means between about 15% and that limit
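Agonist mode: compounds alone added to overnight-plated D2 PathHunter cells for 90 min at 37 C, with 57 uM final dopamine (EC100) defining full response. Beta-arrestin recruitment detected by chemiluminescent reagent, read after 1 h at ambient temperature.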
D2 PAM-2 = positive allosteric modulators of human D2 dopamine receptor. DiscoveRx D2 beta-arrestin cells, luminescence, 90 min; 100% = 57 uM dopamine signal. potentiation, % (concentration not given with the values). AID 624464. actives 0.23% (n = 360,000); in the data active means potentiation above about 50%; inconclusive means mostly about 30% to 49%
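PathHunter D2 cells, attached overnight at 37 deg C, received compound in DMSO plus dopamine at EC20 (50 nM final) for 90 min at 37 deg C. Beta-arrestin recruitment was read as luminescence after 1 h with detection reagent at ambient temperature.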
D2 antagonist = antagonists of human D2 dopamine receptor; P14416; HEK293 TREx D2 cells, calcium flux, dopamine EC80; inhibition, % at 10 µM; actives 2% (n = 340,000); AID 485344; in the data active means inhibition above about 30%; inactive means below that, where a call was filed; further: 0% is about no effect
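In this primary screen, negative modulation is detected by tracking calcium flux after an EC80 dopamine challenge in inducible HEK293 T-REx D2 cells preexposed to test compound for 180 s.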
D2 ag-2 = agonists of human D2 dopamine receptor; P14416; activation, % at 2 µM; HEK293 T-REx D2 cells, calcium flux agonist mode; actives 0.53% (n = 340,000);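 active means activation over 3 SD above normal in the single-dose calcium agonist read, cut at about 30% in these data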; further: 0% is about no effect
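Calcium-flux readout, 1 cycle/sec over 180 s following compound pin transfer, in inducible HEK293 Trex D2 cells (force-coupled); dopamine controls included. Positive calcium responses during this window marked compounds as potential agonists.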
Starred values were filed as active, the others as inactive.

Screening COc1ccc(C(=O)NCC(=O)N2CC=C(c3ccccc3)CC2)cc1OC returned D2 PAM-1 -9, D2 ag-1 4, D2 PAM-2 -5, D2 antagonist -7 and D2 ag-2 0.
For O=C(COC(=O)c1cc[n+]([O-])cc1)NCCc1ccc(Cl)cc1Cl the results were D2 PAM-1 -1, D2 ag-1 -14, D2 PAM-2 0, D2 antagonist 34* and D2 ag-2 1.
COCCCNC(=O)c1cc2c(=O)oc3ccc(C)cc3c2s1 was read as D2 PAM-1 14 and D2 ag-2 0.
For CCn1cnc2cc(NC(=O)c3ccc(C)cc3)ccc21 the results were D2 PAM-1 4, D2 ag-1 3, D2 PAM-2 -6, D2 antagonist 32* and D2 ag-2 1.
For Cc1cc(C)cc(OCc2nnc(SCC(=O)N3CCCCC3)o2)c1 the results were D2 PAM-1 44*, D2 ag-1 -2, D2 PAM-2 -2, D2 antagonist -4 and D2 ag-2 -1.
`COc1ccccc1CNC(=O)Cn1c(=O)oc2cc(S(=O)(=O)NCc3ccccc3)ccc21` gave D2 PAM-1 13 and D2 ag-2 0.
For Cc1cc(C)cc(NC(=O)CCCn2c3ccccc3c(=O)c3ccccc32)c1 the results were D2 PAM-1 -8 and D2 ag-2 -1.
`CCOc1ccccc1CNC(=O)CN(c1ccc(C)cc1)S(=O)(=O)N(C)C` gave D2 PAM-1 -9 and D2 ag-2 0.
For Cc1ccc(C)c(NC(=O)CN(C)S(=O)(=O)c2cccc3nsnc23)c1 the results were D2 PAM-1 -1 and D2 ag-2 -1.
Screening COC(=O)c1ccc(O)cc1 returned D2 PAM-1 -1, D2 ag-1 0, D2 PAM-2 0, D2 antagonist -9 and D2 ag-2 -1.
Screening COc1ccc(C2CC(c3cccs3)=NN2c2ccc(C=O)cc2)cc1 (stereo not given) returned D2 PAM-1 -7, D2 ag-1 -5, D2 PAM-2 3, D2 antagonist -3 and D2 ag-2 31*.
`CCC(C)NC(=O)CSc1nc2c(sc3ccccc32)c(=O)n1Cc1ccccc1Cl` (stereo not given) gave D2 PAM-1 -8 and D2 ag-2 0.
For COc1ccc(CCn2c(C)nc3c(c(=O)c4ccccc4n3C)c2=O)cc1 the results were D2 PAM-1 25, D2 ag-1 2, D2 PAM-2 -17, D2 antagonist 49* and D2 ag-2 3.
`CCc1cc2c(cc3c(=O)n(CC(=O)N4CCC(C)CC4)nc(CC)n32)s1` gave D2 PAM-1 1 and D2 ag-2 0.
`O=C(CC1SC(N2CCOCC2)=NC1=O)Nc1ccc(F)cc1` (stereo not given) gave D2 ag-1 -3 and D2 PAM-2 -44.
O=C(Nc1ccccc1)/C(=C/c1ccc(O)cc1)NC(=O)c1ccco1 was read as D2 PAM-1 8, D2 ag-1 4, D2 PAM-2 -1, D2 antagonist -2 and D2 ag-2 0.
Screening O=C(CCc1nnc2n(Cc3ccc(F)cc3)c(=O)c3ccccc3n12)NCCN1CCOCC1 returned D2 PAM-1 0, D2 ag-1 1, D2 PAM-2 -7, D2 antagonist -27 and D2 ag-2 0.
For CN(CCOCCOc1ccc(Cl)cc1Br)Cc1ccccc1 the results were D2 PAM-1 -15, D2 ag-1 0, D2 PAM-2 -16, D2 antagonist 40* and D2 ag-2 1.
For CC1CCN(CCc2nc3cc(NS(=O)(=O)c4ccc(F)cc4)ccc3n2C)CC1 the results were D2 ag-1 -1, D2 PAM-2 -40, D2 antagonist 36* and D2 ag-2 -1.
For O=c1c2cc(NC(=S)NCCCN3CCC(Cc4ccccc4)CC3)ccc2nc2n1CCCCC2 the results were D2 PAM-1 -33, D2 ag-1 -3, D2 PAM-2 -31, D2 antagonist 52* and D2 ag-2 4.
`O=C(NCc1ccccc1)C1CCN(S(=O)(=O)c2ccc(N3CCCC3=O)cc2)CC1` gave D2 PAM-1 -2, D2 ag-1 -2, D2 PAM-2 10, D2 antagonist -14 and D2 ag-2 -2.
`CCOc1ccc(C(=O)Nc2ccccc2NC(C)=O)cc1OCC` gave D2 PAM-1 -37, D2 ag-1 0, D2 PAM-2 -9, D2 antagonist 103* and D2 ag-2 -2.
For COc1ccc(S(=O)(=O)n2nc(-c3ccco3)nc2NCc2ccc(N(C)C)cc2)cc1 the results were D2 PAM-1 -12 and D2 ag-2 -1.
`CCOC(=O)c1cnc(-n2nc(C)cc2C)nc1NCCc1ccccc1` gave D2 PAM-1 -1, D2 ag-1 -4, D2 PAM-2 -8, D2 antagonist 34* and D2 ag-2 0.
O=C(Nc1ccccc1-c1nnn(CC(=O)N2CCCc3ccccc32)n1)c1ccc(Cl)cc1 was read as D2 PAM-1 6, D2 ag-1 0, D2 PAM-2 -9, D2 antagonist 47* and D2 ag-2 1.
`C[N+]1(CC(=O)Nc2ccc(F)cc2)CCN(C(=O)c2ccco2)CC1` gave D2 PAM-1 43*, D2 ag-1 -1, D2 PAM-2 -8, D2 antagonist -2 and D2 ag-2 0.
C=CCNc1nc(N2CCCCC2)c(C#N)c2c1CN(Cc1ccccc1)CC2 was read as D2 PAM-1 -13, D2 ag-1 -5, D2 PAM-2 -44, D2 antagonist 72* and D2 ag-2 0.
`CCCOc1ccc(/C=C2\SC(N)=NC2=O)cc1OC` gave D2 PAM-1 -10, D2 ag-1 -1, D2 PAM-2 -5, D2 antagonist 66* and D2 ag-2 -1.
For Oc1ccc(CN2CCCCC2)c2cccnc12 the results were D2 PAM-1 -5, D2 ag-1 0, D2 PAM-2 -2, D2 antagonist 3 and D2 ag-2 1.
O=C(c1ccccc1)c1c2c(cc3sc4ccccc4[n+]13)-c1cccc3cccc-2c13 was read as D2 PAM-1 -21, D2 ag-1 5, D2 PAM-2 8, D2 antagonist 44* and D2 ag-2 60*.
`CCCS(=O)(=O)c1nc(S(=O)(=O)c2ccc(C)cc2)c(NCc2ccccc2)s1` gave D2 ag-2 0.
CC(C)=C1C2CCC1C1C(=O)N(NC(=O)COc3ccc(C(C)(C)C)cc3)C(=O)C21 (stereo not given) was read as D2 PAM-1 3, D2 ag-1 -2, D2 PAM-2 -9, D2 antagonist 32* and D2 ag-2 0.

Screening data (PubChem BioAssay)
